“And” between values parts separate entries of the source, which are not always exact repeats. Equal values may be shown once. Compounds without any hit were thinned out: in the full panel of roughly 83,000, 20% have a hit.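 Negative percent growth values reflect cell death: -40 means 40% of the cells present at the start died, and -100 means all died.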 The source made the active and inactive calls. Rule for the calls: active = growth percent below 10; inactive = the rest.
Columns and labels:
Experiment in all cases: NCI-60 one-dose screen, 48 h (100 = growth as untreated, 0 = no growth, -100 = all killed)
Conditions in all cases: 10 µM unless noted
DU-145 prostate = tested on: DU-145 prostate
K-562 leukemia = tested on: K-562 leukemia
MALME-3M melanoma = tested on: MALME-3M melanoma
MDA-MB-231 breast = tested on: MDA-MB-231 breast
RXF 393 renal = tested on: RXF 393 renal
SF-268 CNS = tested on: SF-268 CNS
SF-295 CNS = tested on: SF-295 CNS
SF-539 CNS = tested on: SF-539 CNS
UACC-257 melanoma = tested on: UACC-257 melanoma
M14 melanoma = tested on: M14 melanoma

SMILES	growth (DU-145 prostate)	growth (K-562 leukemia)	growth (MALME-3M melanoma)	growth (MDA-MB-231 breast)	growth (RXF 393 renal)	growth (SF-268 CNS)	growth (SF-295 CNS)	growth (SF-539 CNS)	growth (UACC-257 melanoma)	growth (M14 melanoma)
CC(O)(CC(=O)CC(=O)c1ccccc1)c1ccccc1 (stereo not given)	143% (inactive) and 102% (inactive)	91.2% (inactive)	113% (inactive) and 96.5% (inactive)	97.4% (inactive) and 88.5% (inactive)	94.1% (inactive) and 93.3% (inactive)	110% (inactive) and 98.8% (inactive)	91.1% (inactive)	104% (inactive) and 108% (inactive)	90.6% (inactive) and 110% (inactive)	96.1% (inactive) and 96% (inactive)
O=C1OC2(c3ccccc31)c1ccc(O)c(O)c1Oc1c2ccc(O)c1O	116% (inactive) and 119% (inactive)	115% (inactive) and 92.6% (inactive)	126% (inactive) and 114% (inactive)	110% (inactive) and 108% (inactive)	102% (inactive) and 120% (inactive)	108% (inactive) and 114% (inactive)	110% (inactive) and 130% (inactive)	108% (inactive) and 125% (inactive)	106% (inactive)	113% (inactive)
CC(CN=Cc1ccccc1O)N=Cc1ccccc1O (stereo not given)	121% (inactive) and 105% (inactive)	78.7% (inactive) and 88.2% (inactive)	124% (inactive) and 110% (inactive)	111% (inactive) and 104% (inactive)	102% (inactive) and 91% (inactive)	108% (inactive) and 91% (inactive)	112% (inactive)	94.9% (inactive) and 87.9% (inactive)	87.7% (inactive) and 121% (inactive)	106% (inactive) and 102% (inactive)
CNC(=O)c1cccc(-c2ccc3c(N4CCOC[C@@H]4C)nc(N4CCOC[C@@H]4C)nc3n2)c1	12.2% (inactive)	25.3% (inactive) and 12.6% (inactive)	-32.1% (active) and -46.6% (active)	6.14% (active) and 4.21% (active)	-28.8% (active) and -33.9% (active)	9.04% (active) and 13.7% (inactive)	-37.4% (active) and -36.6% (active)	-26.5% (active) and -40.2% (active)	-21.2% (active) and -25.5% (active)	-3.53% (active) and -5.57% (active)
S=C1SCN(Cc2ccccc2)CN1Cc1ccccc1	41.8% (inactive)	46.4% (inactive)	92.1% (inactive)	85% (inactive)	87.1% (inactive)	73.5% (inactive)	100% (inactive)	91.4% (inactive)	95.2% (inactive)	82.3% (inactive)
O=S(=O)(Nc1ccccc1)C1CCCCC1	108% (inactive) and 113% (inactive)	97.6% (inactive) and 93.8% (inactive)	121% (inactive) and 123% (inactive)	106% (inactive) and 105% (inactive)	120% (inactive) and 118% (inactive)	99% (inactive) and 114% (inactive)	105% (inactive) and 110% (inactive)	109% (inactive) and 95.4% (inactive)	108% (inactive) and 107% (inactive)	101% (inactive) and 99.5% (inactive)
COc1c(/C(C)=N/N=c2sc(C(C)=O)nn2-c2ccc(Cl)cc2)c(Oc2ccccc2)c(OC)c2occc12	110% (inactive) and 109% (inactive)	93.9% (inactive) and 101% (inactive)	102% (inactive) and 101% (inactive)	107% (inactive) and 101% (inactive)	113% (inactive)	101% (inactive) and 87% (inactive)	95.8% (inactive) and 105% (inactive)	103% (inactive) and 93.7% (inactive)	106% (inactive) and 113% (inactive)	113% (inactive) and 96.2% (inactive)
O=[N+]([O-])c1ccc(N/N=C\c2cc(Br)ccc2O)nc1	31.8% (inactive) and 24.4% (inactive)	20.6% (inactive) and -3.71% (active)	16.6% (inactive)	11% (inactive) and 24.3% (inactive)	44.2% (inactive) and 48.2% (inactive)	22.3% (inactive) and 19.7% (inactive)	6.95% (active) and 7.63% (active)	8.15% (active) and 9.56% (active)	9.18% (active) and -3.76% (active)	2.25% (active) and 13.7% (inactive)
CNc1ccc2nc3ccc(=[N+](C)C)cc-3sc2c1	42.4% (inactive) and 7.81% (active)	8.78% (active) and 22.8% (inactive)	-28.2% (active) and -24.3% (active)	4.03% (active) and -13.7% (active)	58.3% (inactive) and 32.9% (inactive)	5.13% (active) and 2.8% (active)	-7.68% (active) and 7.95% (active)	-6.95% (active) and -15.6% (active)	-22.2% (active) and -27.4% (active)	3.79% (active) and -23.3% (active)
CCN1CCN(CCNc2nccc(-c3c(-c4cccc(O)c4)nc4sccn34)n2)S1(=O)=O	67.1% (inactive) and 55.1% (inactive)	69.6% (inactive) and 62.7% (inactive)	-11.1% (active) and -23.5% (active)	64.7% (inactive) and 68.3% (inactive)	42.8% (inactive) and 61.8% (inactive)	86.2% (inactive)	93.3% (inactive) and 98.9% (inactive)	89.7% (inactive) and 87.3% (inactive)	1.33% (active) and -7.98% (active)	5.92% (active) and 8.15% (active)
CC[N+](CC)(CC(=O)Nc1c(C)cccc1C)Cc1ccccc1	101% (inactive)	94.7% (inactive)	96.3% (inactive) and 89.9% (inactive)	75.7% (inactive) and 97.2% (inactive)	92.8% (inactive) and 106% (inactive)	91.9% (inactive) and 104% (inactive)	104% (inactive) and 101% (inactive)	111% (inactive) and 102% (inactive)	92.2% (inactive)	95.3% (inactive) and 100% (inactive)
CCN(CC)CCC(CNc1c2ccc([N+](=O)[O-])cc2nc2cc(OC)c(OC)cc12)c1ccccc1 (stereo not given)	-85.2% (active) and -100% (active)	-18.8% (active)	-80.1% (active) and -89.1% (active)	-58.4% (active) and -94.9% (active)	-89.8% (active)	-48.5% (active) and -98.7% (active)	3.98% (active) and -90.3% (active)	-86.9% (active) and -100% (active)	-41.2% (active) and -97.1% (active)	-63.2% (active) and -97.4% (active)
COc1ccc(-c2cn[nH]c2-c2cc(OC)c(OC)c(OC)c2)cc1N	13.8% (inactive) and 3.66% (active)	11% (inactive) and 11.5% (inactive)	78.7% (inactive) and 44.3% (inactive)	22.9% (inactive) and 14.6% (inactive)	19.3% (inactive)	26.5% (inactive) and 48.8% (inactive)	3.28% (active) and 17.5% (inactive)	1.73% (active) and -4.41% (active)	66.7% (inactive)	10.5% (inactive) and 15% (inactive)
Cc1nn(-c2ccccc2)nc1C(=O)Nc1ccccc1C(=O)NCC1CC1	109% (inactive) and 62.6% (inactive)	91.4% (inactive) and 44.3% (inactive)	135% (inactive) and 97% (inactive)	79.8% (inactive) and 23.6% (inactive)	105% (inactive) and 77.4% (inactive)	123% (inactive) and 91% (inactive)	114% (inactive) and 59.5% (inactive)	88.8% (inactive) and 30.9% (inactive)	111% (inactive)	105% (inactive) and 81.8% (inactive)

From PubChem BioAssay (NCI)
